CYP2C9 activ – increases human cytochrome P450 2C9 activity. P11712. recombinant CYP2C9, luciferin-H conversion, luminescence; hits give high values; factor 1 = untreated enzyme, 0 = blocked. activation factor at 5 µM. 1.4% of 96,000 active. AID 1024;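 active = activation factor of 2 or more for CYP2C9 at a 5 µM dose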
PostGolgi yeast – growth inhibition of a yeast mutant, post-Golgi transport screen; 0.9% of 98,000 active; AID 739; post-Golgi transport phenotypic cell assay; inhibition, % at 10 µM;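 also: yeast cells grown in 1536-well plates; yeast grown about 18 h at 30C before absorbance read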
CYP2C19 act – cytochrome P450 2C19 (human) activation. P33261. recombinant CYP2C19, luciferin-H EGE luminescence; hits give high values; 0 = fully inhibited enzyme, 1 = untreated enzyme. activation factor at 5 µM. 96,000 tested, under 10 active. AID 1025;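 active = activation factor of at least 2 at 5 µM in the primary screen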
Target sequence (P33261 whole entry, looked up): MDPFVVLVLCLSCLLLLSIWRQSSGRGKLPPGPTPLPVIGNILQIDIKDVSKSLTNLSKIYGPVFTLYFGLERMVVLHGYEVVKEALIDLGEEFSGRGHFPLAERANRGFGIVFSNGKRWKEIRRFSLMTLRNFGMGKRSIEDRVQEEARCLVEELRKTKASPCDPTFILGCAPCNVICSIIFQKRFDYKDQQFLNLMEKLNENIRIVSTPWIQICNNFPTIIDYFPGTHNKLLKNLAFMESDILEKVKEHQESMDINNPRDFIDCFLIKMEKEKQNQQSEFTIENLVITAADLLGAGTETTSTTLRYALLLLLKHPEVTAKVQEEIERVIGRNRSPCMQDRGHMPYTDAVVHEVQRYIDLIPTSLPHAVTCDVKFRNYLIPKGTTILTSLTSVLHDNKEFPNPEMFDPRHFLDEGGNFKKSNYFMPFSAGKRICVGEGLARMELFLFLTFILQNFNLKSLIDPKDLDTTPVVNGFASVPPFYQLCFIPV
CYP2C19 inhib – inhibitors of human CYP2C19. CYP2C19 Supersomes, luciferin-H EGE luminescence, 30 min. 21% of 96,000 active. inhibition, % at 5 µM. P33261. AID 778;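 active = CYP2C19 inhibition above a set limit at 5 µM in the primary screen, cut at about 50% in these data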
CYP2C9 inhib – inhibitors of human CYP2C9 | CYP2C9 Supersomes, luciferin-H conversion, luminescence | P11712 | inhibition, % at 5 µM | 20% of 96,000 active;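 active = blocking of liver enzyme CYP2C9 beyond about 50% at 5 µM, limit read from the data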
PostGolgi ctrl – yeast control strain growth, post-Golgi counter-screen; efflux-deficient yeast background strain, growth absorbance A615, 16 h; inhibition, % at 10 µM; 5% of 98,000 active
A number is an active result; – = inactive; · = no result shown. This is a sample that favours compounds with a hit; in the whole collection about 32% have one here. Rule as the data show it, unless noted: active = inhibition above about 30%; inactive = the rest.

SMILES	CYP2C9 activ	PostGolgi yeast	CYP2C19 act	CYP2C19 inhib	CYP2C9 inhib	PostGolgi ctrl
O=C(O)c1c2c(nc3ccc(S(=O)(=O)N4CCC(C(=O)NC5CCCC5)CC4)cc13)CCCCC2	–	–	–	–	51.8	–
Cc1ccc(C(=O)c2nc3c(n2O)CCCC3)cc1	–	–	–	–	–	–
COc1cccc(C(=O)NCC(=O)N2CCC(C)CC2)c1	–	–	–	–	–	–
CCn1c(SCC(=O)Nc2nccs2)nnc1-c1ccc(S(=O)(=O)N2CCCCCC2)cc1	–	–	–	–	52	–
O=C(CCSc1nnc(-c2ccncc2)o1)Nc1ccccc1Cl	–	–	–	87	61	–
C=CCNCCCCOc1c(Cl)cc(C)cc1Br	–	–	–	57	–	–
CC1CCN(c2ccccc2NC(=O)c2ccc(N3CCOCC3)c([N+](=O)[O-])c2)CC1	–	–	–	–	–	–
O=C(Nc1ccc2c(c1)OCCO2)c1ccc(Cl)c(S(=O)(=O)N2CCOCC2)c1	–	–	–	63	–	–
COC(=O)c1ccc(OCCN2C3=NCCN3c3ccccc32)cc1	–	–	–	–	–	–
COc1ccc(CN2CCN(C(=O)CC(C)C)CC2)c2ccccc12	–	–	–	52	–	–
CCCCOc1ccc(CSc2nncn2N)cc1	–	–	–	–	–	–
COC(=O)c1ccccc1NC(=O)c1ccccc1N(C)S(C)(=O)=O	–	–	–	50.0	–	–
CC(=O)NCCNC(=O)CCNC(=O)c1ccc(Cl)cc1	–	–	–	–	–	–
Cc1csc(NC(=O)CCCSc2nc3ccccc3s2)n1	–	–	–	87.5	52.0	–
Cc1ccc(-n2nc3c(c2NC(=O)c2cccs2)CSC3)cc1	–	–	–	–	71.8	–
Cc1ccc(N(C(=O)C2CCCC2)C2C=CS(=O)(=O)C2)cc1 (configuration not stated)	–	–	–	–	–	39
Cc1cccc(NC(=O)CSc2nnc(Cn3nnc(-c4ccccc4)n3)n2-c2ccccc2)c1	–	–	–	–	–	–
COC(=O)c1cc(NCc2ccc3c(c2)OCO3)ccc1N1CCOCC1	–	–	–	77	52	–
COc1ccc(-n2nc(C(=O)N3CCN(Cc4ccc5c(c4)OCO5)CC3)c3ccccc3c2=O)cc1	–	–	–	–	74	–
C=CCSc1nc(N)c2c(C)c(C)sc2n1	–	–	–	87.6	58.1	–
CCCNc1nc2c(c(=O)[nH]c(=O)n2C)n1CCc1ccccc1	–	–	–	–	–	–
Cc1c(SCCO)c(=O)[nH]c2cc3c(cc12)OCO3	–	–	–	–	–	–
CCCSc1nc2c(c(=O)n1CC)SC(C)C2 (configuration not stated)	–	–	–	–	–	–
COc1cccc(C(=O)Oc2c(CN3CCOCC3)cc(Cl)c3cccnc23)c1	–	–	–	63	91	–
Nn1c(SCC(=O)Nc2ccc(S(=O)(=O)N3CCCC3)cc2)nnc1C(F)(F)F	–	–	–	–	–	–
SMILES	CYP2C9 activ	PostGolgi yeast	CYP2C19 act	CYP2C19 inhib	CYP2C9 inhib	PostGolgi ctrl
O=S(=O)(Cc1ccccc1)N1CCN(Cc2ccccc2)CC1	–	–	–	52.6	–	–
O=C(O)C1C2CCCCC2=C2CCCCC2C1C(=O)O (configuration not stated)	–	–	–	–	–	–
O=S(=O)(NC1=NCCC1)c1ccc(F)cc1	–	–	–	–	–	–
COc1ccc(C(=O)Nc2ccc(S(=O)(=O)N3CCOCC3)cc2)cc1OC	–	–	–	–	–	–
O=C(NC1CCCCC1)c1ccc(CN2CCOCC2)cc1	–	–	–	–	–	–
COc1cccc(-c2nc(CS(=O)(=O)CC(=O)Nc3cc(C)ccc3C)c(C)o2)c1	–	–	–	–	–	–
CCOC(=O)CSc1nc2ccccc2c(=O)n1NC(=O)c1ccccc1	–	–	–	–	67	–
Clc1ccccc1CSc1nnc(-c2ccncc2)o1	–	–	–	95	90	–
O=C(CN1CCN(S(=O)(=O)c2ccc(F)cc2)CC1)Nc1cccc(C(F)(F)F)c1	–	–	–	–	–	–
CN(C(=O)CSc1nnc(Cc2cccc3ccccc23)n1N)C1CCS(=O)(=O)C1 (configuration not stated)	2	–	–	–	–	–
CC(C)n1nc(C(=O)OCC(=O)c2c[nH]c3ccccc23)c2ccccc2c1=O	–	–	–	–	–	–
Cc1ccccc1OCC(=O)Nc1ccccc1CO	–	–	–	72	–	–
CCN(C(=O)COC(=O)c1cnc(C)cn1)C1CCCCC1	–	–	–	–	–	–
CCOC(=O)C1=C(C)NC(C)=C(C(=O)OCC)C1c1ccc(OC)cc1	–	–	–	70	88	–
CCC(c1nnnn1CCOC)N1CCN(c2cccc(C(F)(F)F)c2)CC1 (configuration not stated)	–	–	–	69	55	–
CCN(CC)c1ccc(CN2CCCCCC2)cc1	–	–	–	–	–	–
Cc1cc(NC(=O)c2cc(CC(C)C)on2)n(-c2ccccc2)n1	·	–	·	·	·	–
CCOC(=O)C1=C(N)Oc2cc(C)n(C)c(=O)c2C1c1ccncc1 (configuration not stated)	–	–	–	72	73	–
COCCCNC(=O)C12CCC(C)(C(=O)C1)C2(C)C (configuration not stated)	–	–	–	–	–	–
CCCOc1ccc(Cc2nc(N)nc(N)n2)cc1	–	–	–	–	–	–
O=C(COC(=O)C1CC1)Nc1ccc(OC(F)F)cc1	–	–	–	77	–	–
CCN1CCN(c2ncc3c(n2)CC(c2ccc(OC)c(OC)c2)CC3=O)CC1 (configuration not stated)	–	–	–	–	–	–
CSc1nnc(-c2ccccc2Cl)n1N	–	–	–	–	–	–
CC(Nc1c([N+](=O)[O-])c(=O)oc2ccccc12)C(Cl)c1ccccc1 (configuration not stated)	–	–	–	97	–	–
CCc1ccc(C(=O)NCc2cccs2)s1	–	–	–	80	–	–
CC(O)(CS(=O)(=O)Cc1ccccc1Cl)C(=O)Nc1cccc(C(F)(F)F)c1 (configuration not stated)	–	–	–	54	–	–
c1ccc(-c2n[nH]c3ccccc23)cc1	–	–	–	–	–	–
COc1cc(-c2nnc(SCC(=O)/C(C#N)=C(\C)N)o2)cc(OC)c1OC	–	–	–	–	–	–
Cc1cc(-c2cccc([N+](=O)[O-])c2)nc2ccc3ccccc3c12	–	–	–	–	–	–
O=C(c1ccc2c(c1)N(Cc1ccccc1)CCS2)N1CCCCC1	–	–	–	–	–	43.3

Assay outcomes: PubChem, several laboratories
